Measured values taken from PubChem BioAssay (Tox21).
Inconclusive results are not listed. The source made the active and inactive calls. Unless noted, calls follow the shape of the dose curve; as a rule, active = well fitted curve in the direction sought with a large enough effect in the repeat runs; inconclusive = weak or mixed curves; inactive = no such curve, though single readings can be large; an effect the other way counts as inactive or inconclusive.

What was measured:
[1] = qHTS assay for small molecule agonists of the p53 signaling pathway (AID 651631; calls by dose curve; also: nearly all actives have a fitted effect of over 15% in size; also: potency is read from the fitted curve at half-maximal effect)
In short: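 Readout was fluorescence from the LiveBLAzer FRET substrate, applied for 2 h at room temperature after 16 h compound exposure at 37 °C. Cells were the p53RE-bla HCT-116 line, with beta-lactamase driven by p53 response elements.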

[2] = qHTS assay for small molecules that induce genotoxicity in human embryonic kidney cells expressing luciferase-tagged ATAD5 (AID 651632); also: nearly all actives have a fitted effect of over 15% in size; also: potency is read from the fitted curve at half-maximal effect
In short: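 ATAD5-luc HEK293T, 2,000 cells/well; cpd or DMSO pin-transferred; 16 hr, 37C/5% CO2; Amplite 30 min RT; luminescence.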

[3] = qHTS assay for small molecule agonists of the p53 signaling pathway - cell viability (AID 651633; calls by dose curve; also: series mostly up to about 83 µM; nearly all actives have a fitted effect of over 30% in size)
In short: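 p53RE-bla cells, seeded at 4,000 per well and rested 5 h at 37 C/5% CO2, received compounds in DMSO for 16 h at 37 C. CellTiter-Glo was then added, and luminescence was read after 30 min at room temperature to gauge cytotoxicity.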

[4] = qHTS assay for small molecules that induce genotoxicity in human embryonic kidney cells expressing luciferase-tagged ATAD5 - cell viability (AID 651634; calls by dose curve; also: nearly all actives have a fitted effect of over 25% in size; also: potency is read from the fitted curve at half-maximal effect)
In short: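 Fluorescence from CellTiter-Fluor, reporting protease activity within live cells, served as the viability read-out. HEK293T cells carrying luciferase-tagged ATAD5 had been treated with compound for 15.5 hr at 37C.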

[5] = qHTS assay to test for compound auto fluorescence at 590 nm (red) in HepG2 cells (AID 720674)
In short: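 Compound auto-fluorescence is scored relative to Rose Bengal sodium, measured at 540/590 nm in live HepG2 cultures after 1 hr compound contact (37 C, 5% CO2).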

[6] = qHTS assay to test for compound auto fluorescence at 535 nm (green) in HepG2 cells (AID 720675)
[7] = qHTS assay to test for compound auto fluorescence at 460 nm (blue) in HEK293 cells (AID 720678); also: potency is read from the fitted curve at half-maximal effect
In short: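 Blue read-out at excitation 405 nm and emission 460 nm follows overnight compound exposure of HEK293 cells at 37C in 5% CO2. Activity is given as auto fluorescence equivalency to triamterene.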

[8] = qHTS assay to test for compound auto fluorescence at 590 nm (red) in HEK293 cells (AID 720679)
In short: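 Red channel, Ex/Em 540/590nm; signal expressed as equivalency to Rose Bengal sodium. HEK293, 2,000 cells/well, 10% dialyzed FBS; 23 nL compound pinned after 4-5 hr attachment; overnight 37C/5% CO2 before reading.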

[9] = qHTS assay to test for compound auto fluorescence at 535 nm (green) in HEK293 cells (AID 720680)
[10] = qHTS assay to test for compound auto fluorescence at 460 nm (blue) in HEK293 cell free culture (AID 720681); also: potency is read from the fitted curve at half-maximal effect
In short: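 Test compounds were pinned into cell-free culture medium (DMEM with 10% FBS) and fluorescence was read directly at Ex/Em 405/460 nm. Signals were expressed as fluorescence equivalents of triamterene, with DMSO vehicle as control.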

[11] = qHTS assay to test for compound auto fluorescence at 535 nm (green) in HEK293 cell free culture (AID 720682)
In short: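 Compounds were pin-transferred into cell-free DMEM with 10% FBS, and green fluorescence was read at excitation 485 nm and emission 535 nm. Intensities were expressed as fluorescein-equivalent values.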

[12] = qHTS assay to test for compound auto fluorescence at 590 nm (red) in HEK293 cell free culture (AID 720683)
In short: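 Tox21 10K library compounds were pinned into cell-free DMEM with 10% FBS and fluorescence was read at excitation 540 nm. Activity is expressed as Rose Bengal sodium equivalency.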

[13] = qHTS assay to test for compound auto fluorescence at 590 nm (red) in HepG2 cell free culture (AID 720684)
In short: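 Red fluorescence (540 nm excitation, 590 nm emission) was measured after compound transfer into cell-free MEM supplemented with 10% FBS. Values are equivalencies against Rose Bengal sodium.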

[14] = qHTS assay to test for compound auto fluorescence at 460 nm (blue) in HepG2 cell free culture (AID 720685); also: potency is read from the fitted curve at half-maximal effect
In short: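 Compound (23 nL) or DMSO pinned into cell-free MEM with 10% FBS; blue fluorescence read at 405/460 nm excitation/emission, expressed as auto-fluorescence equivalency to triamterene.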

[15] = qHTS assay to test for compound auto fluorescence at 535 nm (green) in HepG2 cell free culture (AID 720686)
[16] = qHTS assay to test for compound auto fluorescence at 460 nm (blue) in HepG2 cells (AID 720687); also: potency is read from the fitted curve at half-maximal effect
In short: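 Cells (2,000/well in MEM with 10% FBS) attached overnight at 37 C, then were exposed to compound or DMSO for 1 hr at 37 C, 5% CO2. Fluorescence read at Ex/Em 405/460 nm, expressed as triamterene-equivalent signal.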

[17] = target: Glucocorticoid receptor (Homo sapiens) (UniProt P04150); experiment: qHTS assay to identify small molecule agonists of the glucocorticoid receptor (GR) signaling pathway (AID 720691; active = well fitted activation curve with a large enough effect in the signal ratio in the repeat runs, not every such curve was filed as active; the % refers to the signal ratio)
Glucocorticoid receptor (Homo sapiens), sequence (P04150 whole entry, looked up): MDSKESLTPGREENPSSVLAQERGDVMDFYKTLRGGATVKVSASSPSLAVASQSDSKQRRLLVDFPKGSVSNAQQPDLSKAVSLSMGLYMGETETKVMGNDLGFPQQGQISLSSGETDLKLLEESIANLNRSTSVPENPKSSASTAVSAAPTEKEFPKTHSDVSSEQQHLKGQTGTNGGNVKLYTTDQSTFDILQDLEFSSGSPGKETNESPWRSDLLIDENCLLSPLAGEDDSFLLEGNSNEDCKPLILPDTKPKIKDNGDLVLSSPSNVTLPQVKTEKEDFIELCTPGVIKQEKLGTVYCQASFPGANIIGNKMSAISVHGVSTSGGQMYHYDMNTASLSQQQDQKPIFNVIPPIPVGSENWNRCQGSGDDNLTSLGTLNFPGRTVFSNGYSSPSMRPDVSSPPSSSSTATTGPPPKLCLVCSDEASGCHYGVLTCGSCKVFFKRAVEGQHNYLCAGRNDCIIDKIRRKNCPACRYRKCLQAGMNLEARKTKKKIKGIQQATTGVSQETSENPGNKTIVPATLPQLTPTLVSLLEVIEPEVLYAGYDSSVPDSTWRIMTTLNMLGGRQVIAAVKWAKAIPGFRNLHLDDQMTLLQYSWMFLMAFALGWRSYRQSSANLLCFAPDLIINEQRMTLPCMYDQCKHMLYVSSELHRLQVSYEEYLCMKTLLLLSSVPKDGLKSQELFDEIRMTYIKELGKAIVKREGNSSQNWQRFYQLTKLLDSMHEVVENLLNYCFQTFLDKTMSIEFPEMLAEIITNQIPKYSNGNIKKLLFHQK
In short: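 Fluorescence intensity from LiveBLAzer B/G FRET substrate (2 h, room temperature) reports beta-lactamase expression driven by the glucocorticoid response element in GR-bla HeLa cells after 18 h compound exposure at 37 C.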

[18] = qHTS assay for small molecule disruptors of the mitochondrial membrane potential - cell viability (AID 720634; calls by dose curve;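 also: human HepG2 liver cancer cells; series mostly up to about 83 µM; nearly all actives have a fitted effect of over 20% in size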)
In short: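 Cells: HepG2, 2,000/well, attached overnight. Compound 1 hr, 37 C/5% CO2. +m-MPI dye, +CellTiter-Glo 30 min RT. Readout: luminescence (ATP).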

[19] = qHTS assay for small molecule disruptors of the mitochondrial membrane potential (AID 720635); also: potency is read from the fitted curve at half-maximal effect
In short: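 HepG2 cells (2,000/well) attached overnight at 37C, then took compound for 1 hr at 37C, 5% CO2. Mito-MPS dye was added for 30 min; fluorescence was read at 490/535 nm (monomers) and 540/590 nm (aggregates).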

[20] = target: Glucocorticoid receptor (Homo sapiens) (UniProt P04150); experiment: qHTS assay to identify small molecule antagonists of the glucocorticoid receptor (GR) signaling pathway (AID 720692; active = well fitted inhibition curve with a large enough effect in the signal ratio in the repeat runs, not every such curve was filed as active; the % refers to the signal ratio)
In short: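 HeLa GR-bla cells; cmpd + dex 5 nM final, 18 h 37 C; LiveBLAzer B/G FRET substrate 2 h RT; fluorescence intensity read. Antagonist mode, qHTS.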
% is scaled to controls: 0 for no effect and ±100 for the full control effect; tags tell the direction and shape of the fitted curve or compound fluorescence and quenching.

OC1CCC(C2CCCCC2)CC1 (stereo not given)
inactive: Potency [1] | Potency [2] | Potency [3] | Potency [4] | Potency [5] | Potency [6] | Potency [7] | Potency [8] | Potency [9] | Potency [10] | Potency [11] | Potency [12] | Potency [13] | Potency [14] | Potency [15] | Potency [16] | Potency [17]

CC1=CCC(=C(C)C)CC1
inactive: Potency [1] | Potency [2] | Potency [3] | Potency [4] | Potency [5] | Potency [6] | Potency [7] | Potency [8] | Potency [9] | Potency [10] | Potency [11] | Potency [12] | Potency [14] | Potency [15] | Potency [16]

O=S(=O)(O)c1ccc(Nc2nc(Nc3ccc(/C=C/c4ccc(Nc5nc(Nc6ccc(S(=O)(=O)O)cc6)nc(N(CCO)CCO)n5)cc4S(=O)(=O)O)c(S(=O)(=O)O)c3)nc(N(CCO)CCO)n2)cc1
inactive: Potency [2] | Potency [3] | Potency [4] | Potency [18] | Potency [5] | Potency [6] | Potency [8] | Potency [9] | Potency [11] | Potency [12] | Potency [15]
active: Potency [1] 41.3 µM | Potency [7] 31.6 µM [fluorescent] | Potency [10] 25.1 µM | Potency [14] 35.5 µM [fluorescent] | Potency [16] 35.5 µM [fluorescent]

O=C1CCCCCCCCCCCCCCCO1
inactive: Potency [1] | Potency [2] | Potency [3] | Potency [18] | Potency [19] | Potency [5] | Potency [6] | Potency [7] | Potency [9] | Potency [10] | Potency [11] | Potency [12] | Potency [13] | Potency [14] | Potency [15] | Potency [16] | Potency [17]

CCCCCCC1CCCC(=O)O1 (stereo not given)
inactive: Potency [1] | Potency [2] | Potency [3] | Potency [4] | Potency [18] | Potency [5] | Potency [6] | Potency [7] | Potency [8] | Potency [9] | Potency [10] | Potency [11] | Potency [12] | Potency [14] | Potency [15] | Potency [16] | Potency [17] | Potency [20]

CC(CO)Oc1ccccc1 (stereo not given)
inactive: Potency [1] | Potency [2] | Potency [3] | Potency [4] | Potency [18] | Potency [5] | Potency [6] | Potency [7] | Potency [9] | Potency [10] | Potency [11] | Potency [12] | Potency [13] | Potency [14] | Potency [17] | Potency [20]

CCCC(=O)OCCc1ccccc1
inactive: Potency [1] | Potency [2] | Potency [3] | Potency [18] | Potency [19] | Potency [5] | Potency [6] | Potency [7] | Potency [8] | Potency [9] | Potency [10] | Potency [11] | Potency [12] | Potency [14] | Potency [15] | Potency [16] | Potency [17]

OC12N=C(c3ccccc3)SC1Cc1cc(Cl)ccc12 (stereo not given)
active: Potency [19] 17.2 µM
inactive: Potency [1] | Potency [2] | Potency [3] | Potency [4] | Potency [5] | Potency [6] | Potency [7] | Potency [8] | Potency [9] | Potency [10] | Potency [11] | Potency [12] | Potency [13] | Potency [15] | Potency [16]

CCCCC(CC)CN1CN(CC(CC)CCCC)CC(C)(N)C1 (stereo not given)
inactive: Potency [1] | Potency [2] | Potency [3] | Potency [4] | Potency [18] | fluorescence, relative to Rose Bengal [5] 0.775% [at 18.6 µM] | fluorescence, % of fluorescein control [6] 0.0031% [at 18.6 µM] | fluorescence, % of triamterene [7] -0.206% [at 18.6 µM] | fluorescence, % of fluorescent control [8] -0.0426% [at 18.6 µM] | fluorescence, % of fluorescein [9] -0.025% [at 18.6 µM] | fluorescence, % of fluorescent control [10] -0.0323% [at 18.6 µM] | activity change [11] 0.0339% [at 18.6 µM, hits give high values] | fluorescence, % of fluorescent control [12] -0.232% [at 18.6 µM] | fluorescence, % of fluorescent control [14] -0.127% [at 18.6 µM]

CNC(=O)c1ccccc1Sc1ccc2c(/C=C/c3ccccn3)n[nH]c2c1
inactive: Potency [3] | Potency [5] | Potency [6] | Potency [7] | Potency [8] | Potency [9] | Potency [10] | Potency [11] | Potency [12] | Potency [13] | Potency [14] | Potency [15] | Potency [16] | Potency [20]
active: Potency [1] 0.75 µM | Potency [2] 0.237 µM | Potency [4] 13.3 µM | Potency [19] 2.37 µM

CC(=O)CC(=O)Nc1ccc(S(=O)(=O)O)cc1
inactive: Potency [1] | Potency [2] | Potency [3] | Potency [4] | Potency [5] | Potency [6] | Potency [7] | Potency [8] | Potency [9] | Potency [10] | Potency [11] | Potency [12] | Potency [13] | Potency [14] | Potency [16] | Potency [17]

CCN(CCN)c1cccc(C)c1
inactive: Potency [1] | Potency [2] | Potency [3] | Potency [4] | Potency [18] | Potency [5] | Potency [6] | Potency [7] | Potency [9] | Potency [10] | Potency [11] | Potency [12] | Potency [13] | Potency [14] | Potency [16]

O=C(O)CCN(C1(C(=O)NO)CCCC1)S(=O)(=O)c1ccc(Oc2ccc(F)cc2)cc1
inactive: Potency [1] | Potency [2] | Potency [3] | Potency [4] | Potency [18] | Potency [5] | Potency [6] | Potency [7] | Potency [8] | Potency [9] | Potency [10] | Potency [11] | Potency [12] | Potency [14] | Potency [15] | Potency [16]

C[C@H]1NCc2cc(-c3ccc4c(=O)c(C(=O)O)cn(C5CC5)c4c3OC(F)F)ccc21
inactive: Potency [1] | Potency [2] | Potency [3] | Potency [4] | Potency [18] | Potency [5] | Potency [6] | Potency [7] | Potency [8] | Potency [9] | Potency [10] | Potency [11] | Potency [12] | Potency [13] | Potency [16] | Potency [17] | Potency [20]

C=CC(C)(CCC=C(C)C)OC=O (stereo not given)
inactive: Potency [1] | Potency [2] | Potency [3] | Potency [4] | Potency [18] | Potency [5] | Potency [6] | Potency [7] | Potency [8] | Potency [9] | Potency [10] | Potency [11] | Potency [12] | Potency [13] | Potency [16] | Potency [17] | Potency [20]
